Laboratory results taken from PubChem BioAssay AID588492 (Sanford-Burnham Center for Chemical Genomics, 2011).
Screen size: about 360,000 compounds; about 2,300 (0.64%) were called active. This is one part of a sample in which actives are shown more often than they occur. A number with no mark means an inactive call.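 How the source made its calls: active means compounds giving at least 50% protection of heart cells from peroxide-induced death in the single-dose screen, raw or plate-pattern-corrected value; inactive means the rest.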

Assay: cardioprotection against H2O2-induced cell death, primary screen, uHTS, H9c2 cells, ATPLite luminescence (AID 588492);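 further: 0% = DMSO wells with peroxide and 100% = DMSO wells without peroxide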
Conditions: H9c2 cardiomyocytes, H2O2 injury protection, 2 h, at 20 µM, stronger effect = higher value
In the case of `COc1ccc(N(CC(=O)N/N=C/c2cccc3c2OCCO3)S(=O)(=O)c2ccc(NC(C)=O)cc2)cc1`, the protection from H2O2 cell death is reported as 26.2%. For `CC1CCC2(CC1)NC(=O)N(CC(=O)c1cccn1C)C2=O` (stereo not given), the protection from H2O2 cell death was 7.1%. Work on `C[C@H](NC(=O)c1nc[nH]c1C(=O)NCC(=O)OC(C)(C)C)C(=O)OCc1ccccc1` yielded a protection from H2O2 cell death of 41.9%. With `CCOc1cc(N2CCOCC2)c(OCC)cc1NC(=O)COC(=O)[C@H](Cc1c[nH]c2ccccc12)NC(C)=O` the protection from H2O2 cell death was 10.2%. In the case of `CCNC(=O)C1(C)CCCN(Cc2noc(-c3ccccc3OC)n2)C1` (stereo not given), the protection from H2O2 cell death is reported as -1.9%. For `COc1cccc(-c2cc(NC(C)=O)c3ncc(-c4cccc(C(C)=O)c4)n3c2)c1`, the protection from H2O2 cell death was 24.1%. In the case of `O=C(NCc1ccco1)c1cc(-c2cccnc2)nc2ccc(Cl)cc12`, the protection from H2O2 cell death is reported as 74% (active). In the case of `CN(C)S(=O)(=O)c1ccc(NC(=O)COC(=O)Cn2[nH]c(=O)c3ccccc3c2=O)cc1`, the protection from H2O2 cell death is reported as 72.5% (active). For `S=c1ccc2ccccc2[nH]1`, the protection from H2O2 cell death was 4.8%. In the case of `CC1(C)Cc2c(C#N)c(SCc3nc4ccccc4[nH]3)nc(N3CCOCC3)c2CO1`, the protection from H2O2 cell death is reported as 50.1% (active). For `N=c1ccn(CC(=O)NC(N)=O)c2ccccc12`, the protection from H2O2 cell death was 4.5%. `CCOC(=O)Cc1csc(SCC(=O)Nc2ccc(C)cc2F)n1` gave a protection from H2O2 cell death of -15.1%. `COc1ccc(N2CCN(C(=O)COc3ccc4c(C)cc(=O)oc4c3)CC2)cc1` showed a protection from H2O2 cell death of 19.4%. `COc1ccc(C(C)(O)c2nc(-c3ccc(C)c(C)c3)cs2)cc1` (stereo not given) gave a protection from H2O2 cell death of -13.4%. In the case of `CCOC(=O)c1cc(-c2nnc(-c3cc(OC)c(OC)c(OC)c3)o2)c(C)nc1C`, the protection from H2O2 cell death is reported as 119% (active). For `CC(=O)Nc1cccc(-c2nc3ccccc3s2)c1C`, the protection from H2O2 cell death was -3.3%. Compound `Cc1cc(C)c(S(=O)(=O)c2ccc(F)cc2C)c(=O)[nH]1` has a protection from H2O2 cell death of 11.1%. Compound `N#Cc1ccc(C(c2ccc(C#N)cc2)n2cncn2)cc1` has a protection from H2O2 cell death of 2.5%. `Cc1ccc(S(=O)(=O)N(C)CC(=O)OCC(=O)Nc2ccccc2)cc1` gave a protection from H2O2 cell death of -0.1%. For `CN(C)C(=O)c1cccc(-c2cnc3c(NC=O)cc(-c4ccc(F)cc4)cn23)c1`, the protection from H2O2 cell death was 12.9%. `CCCn1c(SCC(=O)c2ccc3c(c2)OCCO3)nnc1C(C)C` showed a protection from H2O2 cell death of 2.3%. For `Nc1ccc2nc3c(=O)[nH]c(=S)[nH]c3nc2c1`, the protection from H2O2 cell death was -6.1%. `COc1ccc(N2C(=O)CNC2=S)cc1` showed a protection from H2O2 cell death of 5.9%. Work on `CCNC(=O)c1sccc1-n1cccc1` yielded a protection from H2O2 cell death of 5%. `O=C(NCCN1C(=O)S/C(=C\c2cccnc2)C1=O)c1ccc(S(=O)(=O)N2CCCC2)cc1` gave a protection from H2O2 cell death of 0.9%. With `COc1ccc(-n2cc(-c3ccccc3)c3c(=S)nc[nH]c32)cc1` the protection from H2O2 cell death was 72.3% (active). With `CSCCC(c1nnnn1Cc1ccccc1)N1CCN(C/C=C/c2ccccc2)CC1` (stereo not given) the protection from H2O2 cell death was -2%. Work on `COC(=O)c1ccc(CSc2nnc(N)s2)o1` yielded a protection from H2O2 cell death of -10.8%. `O=C(c1ccc(N2CCOCC2)c([N+](=O)[O-])c1)N1CCN(S(=O)(=O)c2cccs2)CC1` showed a protection from H2O2 cell death of -4.8%. With `Cn1nc([N+](=O)[O-])nc1Sc1ccc(C(C)(C)C)cc1` the protection from H2O2 cell death was -11.1%. In the case of `COc1ccc(N2CCN(Cc3ccc(Br)s3)CC2)cc1`, the protection from H2O2 cell death is reported as -6.8%. In the case of `Cc1cccc(Nc2nnc(SCC(=O)c3c(N)n(C4CC4)c(=O)[nH]c3=O)s2)c1C`, the protection from H2O2 cell death is reported as -2.2%. For `Cc1cc(C)c(C(N)=O)c(Cl)n1`, the protection from H2O2 cell death was 0.4%. With `COc1ccc(NC(=O)c2oc3ccc(S(=O)(=O)N4CCOCC4)cc3c2C)cc1` the protection from H2O2 cell death was 52.7% (active). Work on `COc1ccc(S(=O)(=O)N2CCN(c3cnccn3)CC2)cc1` yielded a protection from H2O2 cell death of -1.4%. Work on `COc1cccc(/C=C(/CC(=O)Nc2ccc(N3CCOCC3)cc2)c2nc3ccccc3s2)c1` yielded a protection from H2O2 cell death of -4.6%. `Cc1cc(-n2nc(C)cc2C)n2ncc(-c3ccccc3)c2n1` gave a protection from H2O2 cell death of 14.3%. With `CCc1ccc(-c2nc(SCC(=O)NC3CCCC3)n[nH]2)cc1` the protection from H2O2 cell death was -11.6%. For `Cc1nc(S(=O)(=O)c2ccc(Br)cc2)nc2c1CCC2`, the protection from H2O2 cell death was -2.2%. With `NC(=O)c1ccsc1NC(=O)COC(=O)Cc1n[nH]c(=O)c2ccccc12` the protection from H2O2 cell death was 78.3% (active). Compound `COc1ccc(S(=O)(=O)N2CCN(CC(=O)NCC3(N4CCOCC4)CCCCC3)CC2)cc1` has a protection from H2O2 cell death of 3%. With `COc1ccccc1OCC(=O)Nc1ccccc1C(=O)NC1CC1` the protection from H2O2 cell death was 4.6%. With `O=C(NN=Cc1ccc2c(c1)CCC2)c1ccccc1O` the protection from H2O2 cell death was -17.8%. Work on `COc1ccc(CCNc2cc(C)nc3c(-c4ccc(Cl)cc4)c(C)nn23)cc1OC` yielded a protection from H2O2 cell death of 0.4%. `Cc1ccc(S(=O)(=O)/N=C2\C=C(NS(=O)(=O)c3ccc(C)cc3)C(=O)c3ccccc32)cc1` gave a protection from H2O2 cell death of -17.9%. With `Cn1c2c(c(=O)n(C)c1=O)C(c1cccc([N+](=O)[O-])c1)Nc1ccccc1O2` (stereo not given) the protection from H2O2 cell death was 61.2% (active). `Cc1ccc2nc(-c3ccc(NC(=O)c4cccnc4)cc3)oc2c1` showed a protection from H2O2 cell death of 48.1%. `O=C(OC1CCOC1=O)c1ccc(-c2nc3ccccc3s2)s1` (stereo not given) showed a protection from H2O2 cell death of -18.2%. Compound `COCCNc1ccc(-c2n[nH]c(=O)c3ccccc23)cc1[N+](=O)[O-]` has a protection from H2O2 cell death of 40.1%. In the case of `CN(C)CCNc1ccc(-c2n[nH]c(=O)c3ccccc23)cc1[N+](=O)[O-]`, the protection from H2O2 cell death is reported as 61.1% (active). `Cc1ccc(O)c(/C=N/NC(=O)COc2ccc3c(C)cc(=O)oc3c2)c1` gave a protection from H2O2 cell death of 38.5%. For `O=C(Nc1cccc(-c2nc3ccccc3[nH]2)c1)c1ccc(C(=O)Nc2cccc(-c3nc4ccccc4[nH]3)c2)cc1`, the protection from H2O2 cell death was 49.1% (active). With `COc1cc(N=Cc2c(O)[nH]c3ccccc23)cc(OC)c1OC` the protection from H2O2 cell death was 69.8% (active). Work on `COc1ccc(Cl)cc1S(=O)(=O)N1CCN(CC(=O)C(C)(C)C)CC1` yielded a protection from H2O2 cell death of -8.8%. Work on `Cc1cccc(N(C(=O)c2csnn2)C(C(=O)NCc2ccccc2)c2ccncc2)c1` (stereo not given) yielded a protection from H2O2 cell death of 2.2%. With `CCOc1ncccc1C(=O)N(CC)CC(=O)Nc1ccc(NC(C)=O)cc1` the protection from H2O2 cell death was -4.3%. For `O=C(OCC(=O)N1CCN(c2ccccc2)CC1)c1ccc([N+](=O)[O-])s1`, the protection from H2O2 cell death was -0.2%. In the case of `Nc1scc(-c2ccncc2)c1Cl`, the protection from H2O2 cell death is reported as -2.7%. Compound `COc1cc2[nH]c(O)c(C=O)c2cc1OC` has a protection from H2O2 cell death of 4.5%. Work on `Cc1nc2ccccc2n1CC(=O)N/N=C/c1cccs1` yielded a protection from H2O2 cell death of -3.1%. With `COc1ccc(-c2nn3c(-c4ccccc4)nnc3s2)cc1OC` the protection from H2O2 cell death was 63.1% (active). In the case of `CCOC(=O)C1CCN(S(=O)(=O)c2ccc3c(c2)N(C)C(=O)CC(=O)N3C)CC1`, the protection from H2O2 cell death is reported as -1.6%. `CC1(C(=O)NS(=O)(=O)Cc2cccc(Cl)c2)CCN1C(=O)Cc1ccccc1` (stereo not given) gave a protection from H2O2 cell death of -2.8%. Work on `CC1CCN(S(=O)(=O)c2nnc(NC(=O)COc3ccccc3F)s2)CC1` yielded a protection from H2O2 cell death of -6.3%. Work on `Cc1ccc(S(=O)(=O)NCC2CCC(C(=O)N3CCOCC3)CC2)cc1` (stereo not given) yielded a protection from H2O2 cell death of 3.4%. With `CCOC(=O)Cn1c(O)c(N=NC(=O)CNC(=O)Cc2ccccc2)c2ccccc21` the protection from H2O2 cell death was 6.8%. In the case of `C=CCn1c(-c2ccc(Cl)cc2)ccc(C#N)c1=O`, the protection from H2O2 cell death is reported as -10%. Compound `CCc1ccc(/C=N/NC(=O)c2nnn(-c3nonc3N)c2CN2CCc3ccccc32)cc1` has a protection from H2O2 cell death of -2.2%. Work on `NC(c1ccccc1)c1csc(NC(=O)Nc2cccc(C(F)(F)F)c2)n1` (stereo not given) yielded a protection from H2O2 cell death of -10.6%. For `O=C(CN1CCN(S(=O)(=O)c2cc(Cl)ccc2Cl)CC1)c1ccc(O)c(O)c1`, the protection from H2O2 cell death was 55.1% (active). `CC(C)(C)OC(=O)N1CCN(C(=O)c2[nH]c(C(F)(F)F)nc2-c2ccccc2)CC1` showed a protection from H2O2 cell death of -1.1%. Work on `COc1ccc(OC)c(C(O)c2ncc(-c3cccc(C(F)(F)F)c3)[nH]2)c1` (stereo not given) yielded a protection from H2O2 cell death of -12.4%. Compound `Cc1c(C)n2c(SCC(=O)NC3CCCC3)nnc2[nH]c1=O` has a protection from H2O2 cell death of 1.3%. For `Cc1cc2c3ccccc3[nH]c(=O)n2n1`, the protection from H2O2 cell death was 2.8%. `CC(C)(C)OC(=O)C[C@@H]1C/C=C\C[C@@H](CC(=O)N(CCO)Cc2ccccc2)C(=O)N[C@H](Cc2ccccc2)COC1=O` showed a protection from H2O2 cell death of 14.2%. `Clc1ccc(C2=CSC3=Nc4cccc5cccc(c45)N23)cc1` gave a protection from H2O2 cell death of -4.9%. `CCOC(=O)c1cnc2nc(SCc3ccccc3Cl)[nH]n2c1=O` showed a protection from H2O2 cell death of -2.4%. Compound `COc1ccc(-c2cc(NC=O)c3ncc(-c4cc(OC)c(OC)c(OC)c4)n3c2)c(OC)c1` has a protection from H2O2 cell death of 17.5%. For `COC(=O)C1=C(C)NC2=C(C(=O)c3ccccc32)C1c1ccc(-c2ccc(C(=O)O)cc2)o1` (stereo not given), the protection from H2O2 cell death was 60.9% (active). Compound `NC(=NC(=O)c1ccccc1)C1=C(O)CCC1=O` has a protection from H2O2 cell death of -0.2%. `COc1ccc(CN(C)C(=O)c2cc(-c3ccc(C)cc3C)nc3ccccc23)c(OC)c1OC` showed a protection from H2O2 cell death of 48.9%. With `CCOC(=O)Cc1csc(NC(=O)COc2ccc3c(C)cc(=O)oc3c2)n1` the protection from H2O2 cell death was 71.2% (active). Work on `COc1ccc(-c2cc(C(=O)N(C)CC(=O)Nc3ccccc3Cl)c3ccccc3n2)cc1OC` yielded a protection from H2O2 cell death of 49.1%. Work on `COc1ccc([C@H]2N[C@]3(CCCN(CC4CCCCC4)C3=O)[C@H]3C(=O)N(C)C(=O)[C@@H]23)cc1` yielded a protection from H2O2 cell death of 5.5%. `C[C@@H]1CN([C@H](C)CO)S(=O)(=O)c2ccc(C#C[C@@H](C)O)cc2O[C@@H]1CN(C)Cc1ccc(-c2ccccc2)cc1` showed a protection from H2O2 cell death of -5.2%. In the case of `Cc1ccc(-c2csc(NC(=O)Cn3[nH]c(=O)c4ccccc4c3=O)n2)cc1`, the protection from H2O2 cell death is reported as 52% (active). In the case of `CCOc1cccc(-c2nn3c(-c4ccccn4)nnc3s2)c1`, the protection from H2O2 cell death is reported as 68% (active). In the case of `CCOC(=O)Cc1csc(SCc2cc(=O)oc3cc(O)ccc23)n1`, the protection from H2O2 cell death is reported as 55.7% (active). Work on `CCN1C(=O)[C@@H]2[C@@H]3CN(S(=O)(=O)c4ccccc4C)[C@@H](c4ccc(Cl)cc4)[C@@H]3C(=O)C[C@@H]2C1=O` yielded a protection from H2O2 cell death of 8.3%. Work on `O=C(CCN1C(=O)C2C3C=CC(C3)C2C1=O)Nc1ccccc1F` (stereo not given) yielded a protection from H2O2 cell death of -1.8%.
